# Target: NELL2
# Experiment: pooled miR-30 sensor sort-seq; sequence = guide strand
# Conditions: shRNA
row,Sequence,sensor-assay potency score (higher = more potent)
1,TAACCTTTACAAACTTTGCAAC,-0.975
2,TAAAATATCCTGTAGCTCCATG,-0.475
3,TTGCATGTCGTTCCATTCCCTG,-1.03
4,TAAGACGTCAATCTGTAGGGAA,0.711
5,TCGACAGCTACAAACAGCCCTG,-0.27
6,TTGTGATACACTCATCATGTTC,-1.15
7,TAGAGTTTCACACTGGATGGTT,0.431
8,TTACAAACTTTGCAACAGCTGT,-0.672
9,TGTCACATTGAACAAAACCATC,-1.67
10,TTTCACAATAGCACTGATCCAA,0.272
11,TTATTTCTCTGTCCTAGCCAAA,-1.55

# Target: NETO2
# Experiment: as above
# Conditions: shRNA
row,Sequence,sensor-assay potency score (higher = more potent)
1,TTAACATATATAGACTGCCTGA,-0.881
2,TTAATCCACATGAATCTCCCTG,0.06
3,TTATTAACAACACTTTGAGGAC,-0.45
4,TAATCCACATGAATCTCCCTGT,0.411
5,TTCTTTGACGTGGAGCAGCTTC,-0.587
6,TAAATGAATATTTTGCTCGAAA,-0.895
7,TTGACGTGGAGCAGCTTCCAAA,-1.08
8,TTGCTCGAAATCCCAGTCCTTC,-0.463
9,TTGATAATCTAGGAACCTCAAA,-1.24
10,TTTCAATAGAACTGCTTCCATC,-1.24
11,TTGTTTTCTCCTCTTGTTCTAC,-0.539
12,TAACAACACTTTGAGGACCGAG,-0.0442

# Target: NEURL2
# Experiment: as above
# Conditions: shRNA
row,Sequence,sensor-assay potency score (higher = more potent)
1,AAACACGTCCACCACCGCGTAG,-1.26
2,TTGTGGAAGCAAACACGTCCAC,-0.451
3,TTTCTCCTCGATCTCGACCAGG,-0.592
4,TAGGCGGCACAGAGTCTGCAGG,-1.34
5,TTTATTTCTGGTCTTGGCTGGC,-0.107
6,TCTTTGTGGAAGCAAACACGTC,-1.58
7,TGTGGAAGCAAACACGTCCACC,-1.66
8,ATGATGTGCATGTCGGCCGTGC,-0.877
9,TTCTCCTCGATCTCGACCAGGA,-0.684
10,TATGGTTCCACGAGGAGGGTTG,-0.457
11,ATCGGGCAGAGAAAACTCGGGA,-0.832

# Target: NEUROD6
# Experiment: as above
# Conditions: shRNA
row,Sequence,sensor-assay potency score (higher = more potent)
1,TTTAATTCATCTTGCATTGTGA,-0.0595
2,TTCTCTAGAAAACTTTCTGCAC,-0.894
3,TTTGTTGTCTTTTTTTTCCTAA,-0.154
4,TAATTCATCTTGCATTGTGAGA,-0.914
5,TGTCTCCTGAACTTGACCCTTT,-0.00785
6,TCAGAAACTAGTAAACACCTTA,0.248

# Reference: the OligoGym collection
